From ChEMBL document CHEMBL3988442, “University of Dundee, Small-Polar-MMV Screening Library” (2021)

Legend:
[1] = target: T1, Aspartate--tRNA(Asp/Asn) ligase (Mycobacterium tuberculosis (strain ATCC 25618 / H37Rv)) (UniProt P9WFW3); assay: Assay for Asp RNA synthetase-1 from Mycobacterium tuberculosis; format: functional; design: scale not given: direction of the effect not stated beside the values; settings: 30 µM; note: in the data most compounds retested in dose-response had high values
T1 sequence (whole entry): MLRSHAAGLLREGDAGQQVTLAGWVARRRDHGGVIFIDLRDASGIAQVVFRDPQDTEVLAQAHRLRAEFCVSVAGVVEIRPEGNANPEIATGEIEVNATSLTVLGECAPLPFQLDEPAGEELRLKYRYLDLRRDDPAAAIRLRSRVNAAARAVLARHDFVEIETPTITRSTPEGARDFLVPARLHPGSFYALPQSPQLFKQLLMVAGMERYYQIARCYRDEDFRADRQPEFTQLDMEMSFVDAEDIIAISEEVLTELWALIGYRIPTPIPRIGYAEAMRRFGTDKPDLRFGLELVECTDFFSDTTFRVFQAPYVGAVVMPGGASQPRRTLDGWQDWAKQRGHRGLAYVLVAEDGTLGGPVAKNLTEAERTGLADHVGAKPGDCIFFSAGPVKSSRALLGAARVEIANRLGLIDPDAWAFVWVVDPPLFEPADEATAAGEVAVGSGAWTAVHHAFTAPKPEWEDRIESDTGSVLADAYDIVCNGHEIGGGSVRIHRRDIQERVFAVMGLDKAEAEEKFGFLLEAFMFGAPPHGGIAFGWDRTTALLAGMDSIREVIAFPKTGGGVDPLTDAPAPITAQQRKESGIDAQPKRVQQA

[2] = target: Shiga toxin 2 (Escherichia coli O157:H7) (UniProt P09385+P09386); assay: E. coli 0.157:H7 Shiga Toxin SOP - stx2 screening assay; format: functional; design: scale not given: direction of the effect not stated beside the values; settings: 30 µM

Compound | Percent Effect [1] | Percent Effect [2]
CN(Cc1ccco1)Cc1ccccc1CNC(=O)c1ccc[nH]1 | 0.725% | 26.7%
NC(=O)C1CCN(C(=O)c2cccc(OCc3cscn3)c2)CC1 | -1.48% | -35.2%
CC(Cn1ccnc1)NC(=O)N1CCN(Cc2cccnc2)CC1 (stereo unspecified) | 0.189% | 6.15%
Cc1nn(C)c(C)c1C1CCCN1C(=O)CCc1cscn1 (stereo unspecified) | -2.02% | 20.4%
CCCc1noc(CN2CCCC2c2ccsc2)n1 (stereo unspecified) | -3.91% | 0.761%
COC(=O)c1ccc2ccn(CC3CCCO3)c(=O)c2c1 (stereo unspecified) | 7.1% | 6.53%
Cn1nc(CNC(=O)c2ccc(Cl)cc2)c2c1CCOC2 | 2.4% | -5.64%
CCOc1ccc(Cl)c(C(=O)N2CCN(c3cnccn3)CC2)n1 | -1.79% | -46.8%
CN(Cc1ccc(F)cc1)C(=O)CN1CCOC(Cn2cncn2)C1 (stereo unspecified) | 3.63% | -0.222%
CCOCCn1c(=O)[nH]c2cc(C(=O)N(C)Cc3nc(C)cs3)ccc21 | 1.06% | -4.35%
Cc1nn(C)c(N(C)C)c1CNCC(O)c1ccccc1 (stereo unspecified) | -4.11% | -17.5%
COc1cc(C(=O)Nc2nc(C)no2)ccc1C | -0.143% | -2.1%
CNc1cc2c(nn1)CCN(C(=O)c1ccoc1)C2 | 0.663% | 28.5%
CN1CCN(c2cc(CNC(=O)c3ccc(=O)n(C)c3)ccn2)CC1 | -4.9% | -0.684%
c1ccc(CN2CCc3nnc(CN4CCCCC4)n3CC2)nc1 | 3.71% | 1.8%
Cc1nc(C2CCCN2Cc2nc(C)c(C)o2)no1 (stereo unspecified) | -0.728% | 7.48%
CN1CCC(NC(=O)NCCNc2ccccn2)CC1 | 0.524% | -5.67%
COc1cc(CN(C(=O)Nc2cccnc2OC)C2CC2)ccc1O | -2.28% | 11.9%
CCn1cc(NC(=O)NCc2ccc3c(c2)OCCO3)cn1 | 1.48% | -43.3%
CCc1c(C(=O)NCC2CCS(=O)(=O)C2)cnn1-c1ccc(C)cc1 (stereo unspecified) | -1.8% | -0.796%
Cc1nc(C)n(CC2CCCN(Cc3nnc(-c4ccco4)o3)C2)n1 (stereo unspecified) | -2.25% | -19.8%
CC(C(=O)N1CCN(c2cnccn2)CC1)n1cncn1 (stereo unspecified) | 2.72% | 2.13%
COc1ccc(CN2CC[C@@H](O)[C@@H]2Cc2ccccc2)cc1 | -0.406% | -47%
CCOc1cccc2c1OCC(C(=O)NS(=O)(=O)Cc1ccccc1)=C2 | -0.211% | 23.7%
Cc1cc(C(=O)N2CCc3nnc(N(C)C)cc3C2)c(C)n1C1CC1 | 0.451% | -0.445%
Cc1ccc(F)c(C(=O)N2CCN(S(C)(=O)=O)[C@@H](C)C2)c1 | -2.79% | -20.5%

Compound | Percent Effect [1] | Percent Effect [2]
Cc1nn(C)c(C)c1C1CCCN1CCCc1nc2ccccc2o1 (stereo unspecified) | 3.71% | 7.57%
Cn1cc(CCNC(=O)NC2CCS(=O)(=O)C2)cn1 (stereo unspecified) | 2.01% | -8.38%
CC(C)Nc1nc(N2CCCC2)nc2c1CN(C(C)C)CC2 | 2.18% | -118%
N#Cc1cccnc1NCc1cccnc1N1CCC(C(N)=O)CC1 | 4.47% | -10.3%
Cc1ccc(NC2CCN(C(=O)CN(C)C3CC3)CC2)nn1 | -0.538% | -2.23%
Cc1nc(-c2ccsc2)ccc1C(=O)NCCC1CCCO1 (stereo unspecified) | 0.767% | -18.3%
CC(C)C(Sc1nnnn1-c1ccccc1)C(=O)NCc1cccnc1 (stereo unspecified) | 1.64% | 8.76%
Cc1cnn(CC2CCCCN2C(=O)c2ccc3[nH]nnc3c2)c1 (stereo unspecified) | 0.548% | 30.9%
Cc1nc(-c2ccc(C(=O)O)cc2)cc(C2CCN(C(C)C)C2)n1 (stereo unspecified) | 2.34% | -5.82%
COc1cc(CN(C)C(=O)NCCC2CCCO2)ccc1SC (stereo unspecified) | -3.98% | -6.71%
Cc1nc(CN2CCCC2c2ccsc2)nc2ccccc12 (stereo unspecified) | -2.75% | -26.3%
CN(Cc1ccc(F)cc1)[C@@H]1CN(C(=O)c2cccs2)C[C@H]1O | 4.22% | -17.2%
CN1CC2(COCCN(C(=O)c3ccco3)C2)OCC1=O (stereo unspecified) | 8.76% | 9.96%
CNS(=O)(=O)c1ccc(C(=O)NC2CCc3nc(C)cn3C2)o1 (stereo unspecified) | -6.5% | 17.4%
COCCn1cc2c(n1)C(CNCc1ccco1)OCC2 (stereo unspecified) | 3% | -35.6%
COc1ccc(C(=O)Nc2cnn(CC(=O)NC3CCCC3)c2)c(O)c1 | 1.25% | -54.5%
CNS(=O)(=O)c1ccc(CNC(=O)NCC2CCOC2)cc1 (stereo unspecified) | -4.9% | 25.4%
Cc1cccc(CN2C(=O)CO[C@@H]3CN(CCO)C[C@H]32)c1 | -4.77% | 2.07%
O=C([C@H]1CCCO1)N1CCc2ncnc(NC3CC3)c2CC1 | 2.52% | -32%
COc1cc(CN(C)C(=O)Nc2cc(C)on2)ccc1SC | 2.27% | -8.55%
COc1cccc(C2CC(=O)Nc3nc(N4CCOCC4)sc32)c1OC (stereo unspecified) | 63.4% | -3.76%
c1ccc(CC2CCN(Cc3ccnc(-c4cccnc4)n3)CC2)cc1 | 0.908% | -6.53%
Cc1cccc(C)c1NC(=O)CCNC(=O)c1ccoc1 | -1.5% | 15.3%
CC(C)(C)c1ccc(C2(C(=O)NCCCS(C)(=O)=O)CC2)cc1 | 8.98% | -49.3%
O=S(=O)(Cc1ccccc1)NCC1CCN(c2cnccn2)CC1 | 2.52% | 11.3%
NS(=O)(=O)CCNC(=O)c1nnn(-c2ccccc2)c1C1CC1 | 2.35% | -12.7%

Compound | Percent Effect [1] | Percent Effect [2]
CC(C)(C)C(=O)NCCC(=O)NS(=O)(=O)c1ccc2c(c1)OCCO2 | -10.1% | 0.645%
Cc1nc[nH]c1CN(C)CC1CCCN(CCc2ccc(Cl)cc2)C1 (stereo unspecified) | 4.6% | -62.7%
CCC(C)c1noc(C2CCN(C(=O)c3cccs3)CC2)n1 (stereo unspecified) | 4.84% | -48%
COc1c(C2CCCN2C(=O)c2csc(C(C)C)n2)c(C)nn1C (stereo unspecified) | 5.31% | 4.42%
Cc1nc(C)n(CC2CN(c3ncnc4[nH]ccc34)CCO2)n1 (stereo unspecified) | 0.364% | -9.54%
O=C(NCCNc1ncccn1)N1CCSCC1 | -0.235% | 17.7%
CN(C)CC1CN(Cc2ccsc2)Cc2nccn2C1 (stereo unspecified) | 4.71% | -1.56%
CC(C)n1cc(CN2CCCN(C(=O)c3nccnc3N)CC2)cn1 | 6.6% | -11.2%
COCCN1CCC(CNC(=O)C2(c3cc(C)cc(C)c3)CCC2)C1 (stereo unspecified) | -0.337% | 20.8%
COc1ncccc1NC(=O)NCC1CCS(=O)(=O)C1 (stereo unspecified) | 1.33% | -1.65%
Cc1n[nH]c(C(=O)NCc2ccnc(OCC(F)(F)F)c2)c1Br | -3.15% | 9.67%
O=C1CC(c2cccs2)c2snc(C(=O)O)c2N1 (stereo unspecified) | -3.23% | -4.3%
CN(Cc1cnn(C)c1)C(=O)NC1CCC(O)CC1 (stereo unspecified) | -5.01% | 12%
O=C(CCC1CCCC1)N1CCC(c2ncc3c(n2)CCNC3)CC1 | -3.47% | -54.5%
COCCO[C@@H]1CCN(Cc2csc(C)n2)[C@H]1Cc1ccccc1 | 3.03% | 1.09%
c1cnnc(N2CCCC2CNc2nc3ccccc3o2)c1 (stereo unspecified) | -3.6% | -10.1%
CCc1nc(C2CCCN(C(=O)c3ccc4[nH]nnc4c3)C2)no1 (stereo unspecified) | 2.74% | 14.5%
COCCn1ccc(=O)c(OCC(=O)Nc2cccc(C(C)=O)c2)c1C | -4.27% | -43.8%
Cn1cc(CN2CCCC3(CCCN3S(C)(=O)=O)C2)cn1 (stereo unspecified) | 6.18% | -11.1%
CC(C)Nc1ncnc2c1CCN(C(=O)Cc1ccccn1)CC2 | 3.17% | -44.7%
COCC(NC(=O)c1ccc[nH]1)c1cccc(C(F)(F)F)c1 (stereo unspecified) | -2.7% | -17.9%
CCOC(=O)NC(CNC(=O)c1ncccn1)CC(C)C (stereo unspecified) | 6.25% | 4.71%
CN(Cc1nnc(C2CC2)n1C)C1CCN(Cc2ccccc2F)C1 (stereo unspecified) | -3.49% | -40.3%
NCC1Cn2nnc(-c3cccc(F)c3)c2CO1 (stereo unspecified) | 1.16% | -69.1%
CCc1nc(CC(=O)NCC(Cc2ccc(F)cc2)C(N)=O)cs1 (stereo unspecified) | 1.14% | 3.77%
CC(C)c1cc(NCC(C)N2CCCC2)n2nccc2n1 (stereo unspecified) | 1.77% | -11.9%

Compound | Percent Effect [1] | Percent Effect [2]
FC1(F)CCN(Cc2ccncc2)CC12CCN(Cc1ccccn1)C2 (stereo unspecified) | 4.66% | -2.47%
CC(C)c1nccn1C1CCCN(C(=O)c2cnn(C)c2C2CC2)C1 (stereo unspecified) | -1.74% | 28.9%
Cc1scc(C(=O)N2CCC3(CCCN(C)C3=O)C2)c1-c1ccccc1 (stereo unspecified) | 2.02% | 8.94%
Cc1cccc(CN2CCC3(CCN(c4ccccn4)C3)C2=O)c1 (stereo unspecified) | 0.319% | -2.5%
COCC(=O)N1Cc2cn(C)nc2C(COc2cccnc2)C1 (stereo unspecified) | 0.598% | -21.7%
COc1c(C2CCCN2C(=O)c2cncnc2C)c(C)nn1C (stereo unspecified) | 4.44% | -11.2%
Cn1cc(CN2CCC3(CC2)CC(c2ccncc2)C(=O)N3)cn1 (stereo unspecified) | 12.5% | -4.24%
CCN(CC(=O)NC(C)C)S(=O)(=O)N1CCC(C)C1 (stereo unspecified) | 2.41% | -3.8%
Cc1cnn(CC(C)NCc2ccc(-n3cccn3)cc2)c1 (stereo unspecified) | -3.68% | -40%
Cn1cc(C2CCCN2C(=O)CCCOc2ccc(F)cc2F)cn1 (stereo unspecified) | -2.66% | 13.7%
O=C1NCC2(CCCN(Cc3ccccc3F)C2)Oc2ccccc21 (stereo unspecified) | -5.17% | -17.2%
CCOc1cc(/C=C/c2ncc(C(=O)O)s2)cc(Cl)c1OC | -1.24% | -0.531%
CN(CCOc1cccc(CN)c1)C1CCOCC1 | -0.881% | -50.4%
CC(C)(C)c1n[nH]c(C2CN(C(=O)c3csnn3)CCO2)n1 (stereo unspecified) | -2.01% | 5.88%
Cc1nn(C)c(C)c1C1CCCN1Cc1nc(-c2ccco2)oc1C (stereo unspecified) | -1.54% | 22.6%
COc1ccccc1CNC(=O)N1CCCC(c2nncn2C)C1 (stereo unspecified) | -4.33% | 25.8%
CC1Cc2ccccc2N1Cc1occc1C(=O)OCC(N)=O (stereo unspecified) | -3.97% | -1.38%
CC(C)Cc1noc(CN2CCCC(Cn3cncn3)C2)n1 (stereo unspecified) | -2.91% | -14.7%
CCNC(c1ccc(OC)cc1)c1cccnc1 (stereo unspecified) | 1.53% | 1.33%
Cc1ncccc1NC(=O)C1=NOC2(CCN(Cc3nccs3)C2)C1 (stereo unspecified) | 10.6% | -15.4%
COCCn1cc(C(=O)N2CCCC2c2cc(C)no2)ccc1=O (stereo unspecified) | -2.11% | 3.38%
Cc1cc(C)n(C2CCCN(C(=O)CCNS(C)(=O)=O)C2)n1 (stereo unspecified) | -0.16% | -20%
CC(C)N1CCC(CNCc2c[nH]nc2C(C)(C)C)C1 (stereo unspecified) | 7.32% | 11.2%
CS(=O)(=O)NC1CCN(C(=O)NCCc2ccccc2F)CC1 | -3.88% | -19.2%
Cc1ccc(S(=O)(=O)N2CCOc3ccccc32)cc1C(N)=O | 0.611% | -48.3%
